In PubChem BioAssay (NCI) one finds growth data, which are given here for 39 compounds.

About 83,000 compounds went through this panel and 20% of them were active in at least one assay; those are over-represented in the sample as a whole.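 Single-dose data. Exposure time 48 hours. Values below 10 considered active.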 Unmarked numbers belong to inactive results. Activity calls are given as the source filed them.

For one assay, the system named is SR leukemia. The experiment in a line: NCI-60 one-dose screen, 48 h (100 = growth as untreated, 0 = no growth, -100 = all killed). The conditions noted are these: 10 µM unless noted.
As for `O=C(NCCCNc1nccc(-n2ccc3cccnc32)n1)c1c(F)cccc1F`, the growth is 99.2%. Regarding `COc1ccc(C(=O)c2cc(OC)c3c(c2)OCO3)cc1O`, the growth was 9.89% (active). With `Cc1cc(C(C)(C)C)ccc1S`, the growth is 93.4%. For `Cn1cnc2c(N3CCN(C(=O)OCc4ccc5c(Cl)cc(Cl)c(O)c5n4)CC3)nc(Cl)nc21`, the growth is 74.1%. On to `Fc1ccccc1-c1nc(-c2nc3cc(Cl)c(Cl)cc3[nH]2)c2ccccn12`, for which the growth is 20.7%. On to `C1=Cc2ccccc2N(c2nnc(-c3ccccc3)o2)c2ccccc21`, for which the growth was 32.3%. With `COc1cc(C2CC(c3ccc4c(c3)OCO4)=NN2C=O)cc(OC)c1OC` (configuration not stated), the growth is 33.5%. On to `COc1ccc(/C=C2/C(=O)NC(SCC(=O)N3CCN(c4cc5c(cc4F)c(=O)c(C(=O)O)cn5C4CC4)CC3)=NC2N)cc1OC` (configuration not stated), for which the growth was 108%. With `COc1cc(C2CC(c3ccc4c(c3)OCO4)=NN2C(C)=O)cc(OC)c1OC` (configuration not stated), the growth was 19.9%.

Take `COc1cc(NCCCCCN)c2ncccc2c1`: the growth was 70.6%. As for `C=C1CCC2C(C)(CO)C(O)CCC2(C)C1C/C=C1/C(=O)OCC1Oc1ccccc1C` (configuration not stated), the growth was 50.7%. On the same count and under the same terms, the result for `CCCCCCCCCCCCCCCCNC(=O)OC(C)C` reads 1.69% (active); that for `O=C(/C=C/c1cc(-c2ccc3c(c2)OCO3)n[nH]1)c1ccc2c(c1)OCO2`, 44.5%; that for `c1cc(C2=N[C@@H]3c4ccccc4C[C@@H]3O2)nc(C2=N[C@@H]3c4ccccc4C[C@@H]3O2)c1`, 101%. On the same count and under the same terms, the result for `COc1ccccc1CNCCCN1C(=O)c2ccc3c4c(ccc(c24)C1=O)C(=O)N(CCCNCCCCNCCCN)C3=O` reads -27.1% (active); that for `NC(=N\N=C/c1ccc(O)cc1)/C(N)=N\N=C/c1ccc(O)cc1`, 33.7%; that for `COc1ccc(-c2c(N)n[nH]c2-c2cc(OC)c3c(c2)OCCO3)cc1`, -6.97% (active). In the case of `C=C1CCC2C(C)(CO)C(O)CCC2(C)C1C/C=C1/C(=O)OCC1O/C=C/c1ccccc1` (configuration not stated), the growth was 27.6%. `CC(C)(C)n1cc(-c2ccnc(NCCNS(=O)(=O)c3ccc(F)cc3)c2)c(-c2cccc(O)c2)n1`: the growth was 25.5%. On to `COc1ccc2c(c1)OC1=C(C(=O)OC1)C2c1cc(OC)c2c(c1)OCO2` (configuration not stated), for which the growth was -7% (active). For `CC(C)OC(=O)N1CCOCC1`, the growth was 109%.

As for `CC12CCC3C4(C)COC(c5ccccc5Cl)OC4CCC3(C)C1CC(C1=CCOC1=O)O2` (configuration not stated), the growth was 28%. For `CCCOC(=O)n1cccc1`, the growth was 114%. As to `O=S(=O)(NCCCNc1nccc(-n2ccc3cccnc32)n1)c1cccc(C(F)(F)F)c1`, the growth was 103%.

Consider `Cc1ccc(S(=O)(=O)NCCNc2cc(-c3cn(C(C)(C)C)nc3-c3cccc(O)c3)ccn2)cc1`, for which the growth is 51.7%.

Turning to `Cc1ccc(S(=O)(=O)NCCCNc2cc(-c3cn(C(C)(C)C)nc3-c3cccc(O)c3)ccn2)cc1`, the growth is 40.6%. Take `C=C1CCC2C(C)(CO)C(O)CCC2(C)C1CC(NCc1ccccc1)C1=CCOC1=O` (configuration not stated): the growth is 99.8%. Take `COc1ccc2c(c1)NC1=C(C(=O)OC1)C2c1cc(OC)c2c(c1)OCO2` (configuration not stated): the growth was 2.24% (active). For `COc1cc(Nc2ncccc2C(=O)NCc2cn(Cc3cccc(Oc4ccccc4)c3)nn2)cc(OC)c1`, the growth was 25.3%. As for `CC12CCC3C4(C)COC(c5ccco5)OC4CCC3(C)C1CC(C1=CCOC1=O)O2` (configuration not stated), the growth is 95.7%. On to `C=C1CCC2C3(C)COC(C)(C)OC3CCC2(C)C1C/C=C1/C(=O)OCC1Oc1ccccc1OC` (configuration not stated), for which the growth was 28.9%. As to `O=C(/C=C/c1ccccc1)c1cccc(O)c1`, the growth was 6.27% (active). Consider `CC(C)(C)n1cc(-c2ccnc(NCCCNS(=O)(=O)c3ccc(F)cc3)c2)c(-c2cccc(O)c2)n1`, for which the growth is 13.8%. As to `COc1cc(C2C3=C(COC3=O)Nc3cc4c(cc32)OCO4)cc2c1OCO2` (configuration not stated), the growth is -0.432% (active). Still for that read-out and setting: the figure for `O=C(NCCNc1nccc(-n2ccc3cccnc32)n1)c1ccc(C(F)(F)F)cc1` is 105%; for `COc1cc(C2C3=C(COC3=O)Nc3cc4c(cc32)CCC4)cc2c1OCO2` (configuration not stated) it is 5.8% (active). For `COc1ccc(-c2ccc(C)n2-c2ccc(-c3nc4cc(Cl)ccc4s3)cc2)cc1`, the growth was 76.9%. For `O=C(NCc1cn(Cc2cccc(Oc3ccccc3)c2)nn1)c1cccnc1Nc1ccc(F)cc1`, the growth is 28.3%. As for `CC12CCCC(CC(=O)c3[nH]c4ccccc4c31)C2` (configuration not stated), the growth was 15.5%.

The next assay has as its system RPMI-8226 leukemia. The description is as above. The conditions noted are these: 10 µM unless noted.
Consider `COc1ccc(C(=O)c2cc(OC)c3c(c2)OCO3)cc1O`, for which the growth is 24.7%. Turning to `Cc1cc(C(C)(C)C)ccc1S`, the growth was 104%. As for `Fc1ccccc1-c1nc(-c2nc3cc(Cl)c(Cl)cc3[nH]2)c2ccccn12`, the growth was 74.7%.

Consider `COc1cc(C2CC(c3ccc4c(c3)OCO4)=NN2C=O)cc(OC)c1OC` (configuration not stated), for which the growth was 52.8%. Regarding `COc1cc(C2CC(c3ccc4c(c3)OCO4)=NN2C(C)=O)cc(OC)c1OC` (configuration not stated), the growth was 39.2%.

Turning to `COc1cc(NCCCCCN)c2ncccc2c1`, the growth was 88.8%. With `CCCCCCCCCCCCCCCCNC(=O)OC(C)C`, the growth is 80.1%.

For `O=C(/C=C/c1cc(-c2ccc3c(c2)OCO3)n[nH]1)c1ccc2c(c1)OCO2`, the growth is 56.6%. Take `COc1ccccc1CNCCCN1C(=O)c2ccc3c4c(ccc(c24)C1=O)C(=O)N(CCCNCCCCNCCCN)C3=O`: the growth is -9.27% (active). Take `NC(=N\N=C/c1ccc(O)cc1)/C(N)=N\N=C/c1ccc(O)cc1`: the growth was 65.3%.

For the compound `COc1ccc(-c2c(N)n[nH]c2-c2cc(OC)c3c(c2)OCCO3)cc1`, the growth is 74.7%. As to `COc1ccc2c(c1)OC1=C(C(=O)OC1)C2c1cc(OC)c2c(c1)OCO2` (configuration not stated), the growth is 28.3%. As for `CC(C)OC(=O)N1CCOCC1`, the growth is 107%. Regarding `CCCOC(=O)n1cccc1`, the growth is 110%. The same measure, in the same setting: the figure for `COc1ccc2c(c1)NC1=C(C(=O)OC1)C2c1cc(OC)c2c(c1)OCO2` (configuration not stated) is 25.1%. As for `O=C(/C=C/c1ccccc1)c1cccc(O)c1`, the growth is -37.8% (active). Same read-out and setting: the figure for `COc1cc(C2C3=C(COC3=O)Nc3cc4c(cc32)OCO4)cc2c1OCO2` (configuration not stated) is 21.9%; for `COc1cc(C2C3=C(COC3=O)Nc3cc4c(cc32)CCC4)cc2c1OCO2` (configuration not stated) it is 23.2%.
